Data on 12 compounds can be found in PubChem BioAssay (Tox21).

Active and inactive are the calls of the source. The call rests on the fitted dose curve; in most records, active means well fitted curve in the direction sought with a large enough effect in the signal ratio in the repeat runs (not every such curve was filed as active); inconclusive means weak or mixed curves, or effect the other way; inactive means no such curve, though single readings can be large or run the other way; the % refers to the signal ratio.
On the % scale 0 is the no-effect control and ±100 the full control effect; potency means the concentration at half of the fitted maximal effect.

The target in the experiment is Estrogen receptor (Homo sapiens) (UniProt P03372). Description: qHTS assay to identify small molecule antagonists of the estrogen receptor alpha (ER-alpha) signaling pathway (AID 743069). The conditions noted are these: HEK293 ER-alpha-UAS-bla, beta-lactamase ratio, antagonist mode; series mostly up to 69.4 µM; activity, negative = inhibition: at the top concentration. The method, boiled down: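 HEK293 ER-alpha-UAS-bla GripTite cells, held overnight in 2% charcoal-stripped FBS, 5,000 cells/well, preincubated 4 h, then compound plus 17beta-estradiol for 18 h at 37C. Beta-lactamase read by LiveBLAzer B/G FRET substrate, 2 h at room temperature.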
Estrogen receptor (Homo sapiens), sequence (P03372 whole entry, looked up): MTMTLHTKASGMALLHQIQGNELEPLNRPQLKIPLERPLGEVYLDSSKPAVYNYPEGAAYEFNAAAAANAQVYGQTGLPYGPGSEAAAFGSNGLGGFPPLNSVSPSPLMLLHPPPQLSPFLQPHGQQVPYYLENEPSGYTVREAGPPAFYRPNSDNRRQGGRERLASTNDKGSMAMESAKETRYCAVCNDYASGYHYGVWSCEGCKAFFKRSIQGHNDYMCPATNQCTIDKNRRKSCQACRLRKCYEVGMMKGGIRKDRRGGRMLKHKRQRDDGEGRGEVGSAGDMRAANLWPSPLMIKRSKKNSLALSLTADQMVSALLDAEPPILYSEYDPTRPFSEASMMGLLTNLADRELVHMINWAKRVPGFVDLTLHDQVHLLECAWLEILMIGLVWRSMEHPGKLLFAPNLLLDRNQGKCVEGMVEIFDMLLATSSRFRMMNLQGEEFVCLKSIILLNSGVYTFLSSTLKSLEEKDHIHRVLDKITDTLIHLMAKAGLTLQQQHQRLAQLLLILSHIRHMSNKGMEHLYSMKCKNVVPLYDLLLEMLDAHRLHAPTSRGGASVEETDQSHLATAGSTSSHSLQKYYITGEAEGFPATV
With `N[C@@H](C(=O)N[C@@H]1C(=O)N2C(C(=O)O)=C(Cl)CC[C@H]12)c1ccccc1`, the “activity, negative = inhibition” value is 10.7% (inactive).

For `O=P(O)(O)C(O)(Cc1cnc2ccccn12)P(=O)(O)O`, the “activity, negative = inhibition” value was -19.6% (inactive). For `Cc1cccc(C)c1Nc1ncccc1C(=O)O`, the “activity, negative = inhibition” value was -13.1% (inactive). As for `CNCC(O)c1ccc(OC(=O)C(C)(C)C)c(OC(=O)C(C)(C)C)c1` (configuration not stated), the “activity, negative = inhibition” value was 29.8% [at 32.6 µM] (inactive). `CN[C@@H]1[C@@H](O)[C@@H](O[C@@H]2[C@@H](O)[C@H](O[C@H]3O[C@H](CN)[C@@H](O)[C@H](O)[C@H]3O)[C@@H](N)C[C@H]2NC(=O)C(O)CN)OC[C@]1(C)O` (some centres not stated): the “activity, negative = inhibition” value is 24.5% (inactive). On the same count and under the same terms, next, `CO/N=C(\C(=O)N[C@@H]1C(=O)N2C(C(=O)O)=CCS[C@H]12)c1csc(N)n1`: 3.24% (inactive).

Turning to `CC(C)C(=O)OCC(=O)[C@@]12O[C@H](C3CCCCC3)O[C@@H]1C[C@H]1[C@@H]3CCC4=CC(=O)C=C[C@]4(C)[C@H]3[C@@H](O)C[C@@]12C`, the Potency is 21.3 µM [inconclusive] (active).

As for `O=C(O)CCC/C=C\C[C@@H]1[C@@H](/C=C/[C@@H](O)COc2cccc(Cl)c2)[C@H](O)C[C@@H]1O`, the “activity, negative = inhibition” value is -3.11% (inactive). As to `CC[C@H]1NC(=O)[C@@H](NC(=O)c2ncccc2O)[C@@H](C)OC(=O)[C@H](c2ccccc2)NC(=O)[C@@H]2CC(=O)CCN2C(=O)[C@H](Cc2ccccc2)N(C)C(=O)[C@@H]2CCCN2C1=O`, the “activity, negative = inhibition” value was -20.2% (inactive). Still for that read-out and setting: the result for `CC(O)[C@H]1CC[C@H]2[C@@H]3CC[C@@H]4C[C@@H](O)CC[C@]4(C)[C@H]3CC[C@]12C` (some centres not stated) reads 20.9% (inactive); that for `CC(=O)N(CC(C)C(=O)O)c1c(I)cc(I)c(N)c1I` (configuration not stated), 3.99% [at 32.6 µM] (inactive).

On to `CCN1C(=O)NC(c2ccccc2)C1=O` (configuration not stated), for which the “activity, negative = inhibition” value is -4.05% [at 32.6 µM] (inactive).
